# In PubChem BioAssay (NCATS):
# Inconclusive results are not listed. Where a call stands in place of a potency, no number is given. Activity calls are given as the source filed them. Calls follow the shape of the dose curve; as a rule, active = well fitted cell-killing curve with a large enough effect; inconclusive = small, poorly fitted or top-dose-only effect; inactive = no such curve, though single readings can be large or run the other way.
# Test: qHTS of pediatric cancer cell lines to identify multiple opportunities for drug repurposing: Primary screen for SJ-GBM2 cells (AID 1347091)
# Conditions: SJ-GBM2 viability, CellTiter-Glo luminescence, 48 h; series mostly up to 46 µM
# Description: Drug repurposing or repositioning has been offered as a strategy for drug development in oncology programs. This approach has special potential for childhood cancers and other rare or orphan diseases, where the expected return on new drug development has been a disincentive to pharmaceuticals.
# In this project we exploit the poly-pharmacology of drugs to discover new indications via phenotypic screening of a panel of 19 well-characterized cell lines derived from solid tumors seen in children and adolescents. The goal is to identify approved drugs with previously unrecognized anticancer properties that has the potential to reveal new mechanisms and biological processes involved in carcinogenesis or drug resistance. We employed a titration-based paradigm (quantitative high-throughput screening or qHTS), where all compounds were tested at multiple concentrations for their effect on cell viability. Concentration-response curves (CRCs) were derived directly from the primary screen, and both potency and efficacy values were used to identify compounds with robust bioactivity profiles. We screened the NIH Chemical Genomics Center (NCGC) Pharmaceutical Collection (NPC) and Mechanism Interrogation Plate (MIPE) small molecule collections of approved and investigational compounds against these cell lines; and measured metabolically active cells after 48 hours of compound treatment as a proxy for cell viability.
# Assay Submitter: Nathalia J. Martinez, National Center for Advancing Translational Sciences, National Institutes of Health, Rockville, MD, USA; email: natalia.martinez@nih.gov
# [1] Shen, M et al. Quantitative high-throughput phenotypic screening of pediatric cancer cell lines identifies multiple opportunities for drug repurposing. Oncotarget 2017 Dec 19;9(4):4758-4772. PMID 29435139.
# The cells were obtained from University of North Carolina (UNC), Pediatric Preclinical Testing Program (PPT), and Coriell Institute (CI).
# qHTS cell viability assay:
# Cells were assayed in growth media at a density of 500-1,000 cells/well. Five microliters of cells were dispensed into 1,536-well, white, solid-bottom, TC-treated plates (Greiner Bio One) using a multidrop dispenser and incubated at 37 degrees C, 5% CO2, under a humidified atmosphere for 5 hours. Twenty-three nanoliters of compounds and controls (neutral control DMSO or positive control bortezomib at final concentration of 2.3 µM) were subsequently transferred by Kalypsys pintool. For primary screens, the MIPE collection was tested at 11-point dilutions (final concentrations range from 0.78 nM to 46 µM) and the NPC collection at 8-point dilutions (final concentrations range from 0.59 nM to 46 µM). Compounds tested in follow-up screens were assayed at 11-point dilutions. Cells were incubated for 48 hours, followed by addition of 3 uL of CellTiter-Glo (Promega). After a 15 min incubation at room temperature, samples were analyzed for luminescence intensity using a ViewLux High-throughput CCD imager equipped with clear filters.
# Potency is read from the fitted curve at half-maximal effect.
SMILES,Potency,"activity change, negative = cytotoxic"
CCN(CC)CCOC(=O)C1(c2ccccc2)CCCC1,inactive,–
CCC(CC)(CC(=O)Nc1cccc(/C=C/c2nc(C3CCC3)cs2)c1)C(=O)O,inactive,–
CCCCCCCCCCCCCCCC(=O)O,inactive,–
O=C1OC(CN2CCOCC2)CN1/N=C/c1ccc([N+](=O)[O-])o1 (stereo not given),inactive,–
CO[C@H]1C=CO[C@@]2(C)Oc3c(C)c(O)c4c(O)c(c(/C=N/N5CCN(C)CC5)c(O)c4c3C2=O)NC(=O)/C(C)=C\C=C[C@H](C)[C@H](O)[C@@H](C)[C@@H](O)[C@@H](C)[C@H](OC(C)=O)[C@@H]1C,inactive,–
CC(=O)Nc1ccc(CC(=O)O)cc1,inactive,–
Cc1cccc(C)c1NC(=O)CN1CCCCCC1,inactive,–
CCOc1cc(OCC)c(C(=O)CCC(=O)O)cc1OCC,inactive,–
CN(CCCN1c2ccccc2CCc2ccccc21)CC(=O)c1ccc(Cl)cc1,inactive,–
CCCCN=C(N)N=C(N)N,inactive,–
O=C1OC2(c3ccccc31)c1cc(Br)c(O)c(Br)c1Oc1c2cc(Br)c(O)c1Br,inactive,–
CCCc1ncc(C[n+]2ccccc2C)c(N)n1,inactive,–
C[N+]1(CC2COC(c3ccccc3)(C3CCCCC3)O2)CCCCC1 (stereo not given),inactive,–
CCC1NC(=O)c2cc(S(N)(=O)=O)c(Cl)cc2N1 (stereo not given),inactive,–
Cc1cccc(C)c1NC(=O)c1ccccc1C(=O)O,inactive,–
CN1CCC(OC(c2ccccc2)c2ccccc2)CC1,inactive,–
CCOC(=O)c1ccc(N)cc1,inactive,–
CCCCCCCC/C=C\CCCCCCCCN,inactive,–
Cc1cc(C)cc(OCC2CNC(=O)O2)c1 (stereo not given),inactive,–
OC[C@H]1O[C@@H]2O[C@H]3[C@H](O)[C@@H](O)[C@@H](O[C@H]4[C@H](O)[C@@H](O)[C@@H](O[C@H]5[C@H](O)[C@@H](O)[C@@H](O[C@H]6[C@H](O)[C@@H](O)[C@@H](O[C@H]7[C@H](O)[C@@H](O)[C@@H](O[C@H]8[C@H](O)[C@@H](O)[C@@H](O[C@H]1[C@H](O)[C@H]2O)O[C@@H]8CO)O[C@@H]7CO)O[C@@H]6CO)O[C@@H]5CO)O[C@@H]4CO)O[C@@H]3CO,inactive,–

SMILES,Potency,"activity change, negative = cytotoxic"
CCCN(CCC)S(=O)(=O)c1ccc(C(=O)O)cc1,inactive,–
CCCCc1cc2ccccc2c(OCCN(C)C)n1,inactive,–
CCCCCCCCCCCCCCC[C@H](O)[C@@H](N)CO,inactive,–
O=C1C(=O)c2ccccc2C(O)=C1C1CCC(c2ccc(Cl)cc2)CC1 (stereo not given),inactive,–
OCCOCCN1CCN(C2=Nc3ccccc3Sc3ccccc32)CC1,inactive,–
C[C@@]12C(=O)OC(=O)[C@]1(C)C1CCC2O1,2.37 µM (active),–
C=C[C@H]1CN2CC[C@H]1C[C@@H]2[C@@H](O)c1ccnc2ccc(OC)cc12,inactive,–
CCCN(CCc1cccs1)[C@H]1CCc2c(O)cccc2C1,inactive,–
c1ccc(-c2nc[nH]c2-c2ccccc2)cc1,inactive,–
Cc1cc2c(OCC(CNC(C)(C)C)OC(=O)c3ccccc3)cccc2[nH]1 (stereo not given),inactive,–
CC(C)(C)NC[C@H](O)COc1cccc2c1CCCC2=O,inactive,–
CN1CCN(C2=Nc3ccccc3Sc3ccc(Cl)cc32)CC1,inactive,–
COc1ccc(CN(CCN(C)C)c2ncccn2)cc1,inactive,–
N#C/C(=C1\SCC(c2ccccc2Cl)S1)n1ccnc1 (stereo not given),inactive,–
COc1cc(C(=S)N2CCOCC2)ccc1O,inactive,–
O=C(O)C(Cc1cc(I)c(O)c(I)c1)c1ccccc1 (stereo not given),inactive,–
Nc1ccc(S(=O)(=O)NCc2ccccc2)cc1,inactive,–
CCOc1ccccc1C(N)=O,inactive,–
C=C[C@H]1CN2CC[C@H]1C[C@H]2[C@H](O)c1ccnc2ccc(OC)cc12,inactive,–
CCN[C@@H]1C[C@H](N)[C@@H](OC2OC(CN)=CCC2N)[C@H](O)[C@H]1O[C@H]1OC[C@](C)(O)[C@H](NC)[C@H]1O (stereo not given in full),–,1.88% [at 0.597 µM] (inactive)
